# Laboratory results reported in PubChem BioAssay AID504834 (National Center for Advancing Translational Sciences (NCATS), 2011).
# Out of some 320,000 compounds screened, about 22,000 (6.9%) were called active. Not shown: some 27% with an inconclusive outcome. Calls come from the whole dose curve; as a rule, active = well fitted inhibition curve with a large enough effect; inconclusive = small, poorly fitted or top-dose-only effect, or another doubt; inactive = no such curve, though single readings can be large or run the other way. What follows is part of a selection rich in actives, with near analogues and random picks from the rest. Where a call stands in place of a potency, no number is given.
# Assay: Primary qHTS for delayed death inhibitors of the malarial parasite plastid, 96 hour incubation
# Conditions: P. falciparum luciferase reporter growth; series mostly up to 28.7 µM
# In short: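 Compounds incubated with erythrocytes infected by luciferase-expressing P. falciparum (2% hematocrit, 0.05% parasitemia final) for 96 hours, 37 C in 5% CO2. Growth inhibition scored as decreased luciferase luminescence.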
# Potency is the fitted concentration of half-maximal effect.
row,Compound,Potency
1,O=C(c1ccc2c(c1)OCO2)N1CCN(C(=O)c2ccco2)CC1,inactive
2,CCNC(=S)N(CCN(CC)CC)Cc1cc2cc3c(cc2[nH]c1=O)OCCO3,inactive
3,COc1ccc(S(=O)(=O)c2c[nH]c(=S)[nH]c2=O)cc1Cl,inactive
4,CCCCCCC(=O)Nc1nc(C)c(-c2csc(Nc3cccc(OC)c3)n2)s1,7.38 µM (active)
5,O=C(CNC(=O)C12CC3CC(CC(C3)C1)C2)OCC(=O)N1CCCCC1,inactive
6,CCN(CC(=O)Nc1cc(Cl)ccc1C)C(=O)CN1C(=O)NC2(CCCC2)C1=O,inactive
7,CCOC(=O)c1cccc(NC(=O)CCc2nnc3ccc(N4CCOCC4)nn23)c1,inactive
8,CCCc1nc2c(c(=O)c3ccccc3n2C)c(=O)n1C1CCCCCC1,14.7 µM (active)
9,Cn1c(=O)oc2cc(S(=O)(=O)NCCC(=O)NCc3ccccc3Cl)ccc21,10.4 µM (active)
10,COCCCC1CCN(C(=O)C2CCC(=O)N(C3CCCCCC3)C2)CC1 (stereo not given),inactive
11,COc1ccc(-c2cc(C(F)(F)F)nc(NCc3cccnc3)n2)cc1,13.1 µM (active)
12,CCn1c(SCC(=O)NC2CC2)nnc1-c1ccccc1OC,inactive
13,C=CC1C(OC2OC(CO)C(O)C(O)C2O)OC=C(C(=O)OC)C1CC1CC(=O)CC(CC(=O)CCc2ccc(O)cc2)O1 (stereo not given),5.22 µM (active)
14,COC(=O)c1sc(N2CCN(Cc3ccccc3)CC2)nc1N,inactive
15,O=C(Nc1nnc(SCc2c(Cl)cccc2Cl)s1)c1cccc([N+](=O)[O-])c1,inactive
16,CCCc1cc(=O)[nH]c(SCC(=O)N2C(C)CCCC2C)n1 (stereo not given),inactive
17,C[C@H](OC(=O)n1ccnc1)[C@@H]1O[C@@]2(C)CCC[C@@H]1O2,inactive
18,COc1ccc(-c2oc3ncn(Cc4ccco4)c(=N)c3c2-c2ccc(OC)cc2)cc1,6.57 µM (active)
19,CCn1c(SCc2ccccc2)nc2cc(OC)c(OC)cc2c1=O,2.94 µM (active)
20,O=C(CS(=O)(=O)c1cn(Cc2cccc(F)c2)c2ccccc12)N1CCCCC1,inactive
21,COc1ccc(Cl)cc1S(=O)(=O)N1CCC(O)(c2ccc(Cl)cc2)CC1,inactive
22,CC1CCN(C(=O)c2cccc(S(=O)(=O)N3CCCc4ccccc43)c2)CC1,inactive

row,Compound,Potency
1,CC(NC(=S)Nc1ccc(S(N)(=O)=O)cc1)c1ccc2c(c1)OCO2 (stereo not given),4.65 µM (active)
2,O=C1c2ccccc2S(=O)(=O)N1Cc1c(F)cccc1Cl,inactive
3,Cc1nc(C)c2c(c1C(F)(F)F)-c1ccccc1C2(F)F,11.7 µM (active)
4,CCOC(=O)c1c(N=CN(C)C)c(C#N)c2n1CCCC2,inactive
5,COc1ccc(S(=O)(=O)n2cnc3ccccc32)c(C)c1,inactive
6,CC(=O)c1cccc(NC(=O)C2CCN(C(=O)c3ccccc3Cl)CC2)c1,inactive
7,O=C(NCc1cccs1)c1ccc(Br)o1,inactive
8,CCCOc1ccc2c3c(c(=O)oc2c1OCCC)CCC3,6.57 µM (active)
9,O=C(CSc1nnnn1C1CCCC1)N1CCCCC1,0.586 µM (active)
10,CCOc1cc(C(C(=O)NCC2CCCO2)N(C(=O)Cn2nnc3ccccc32)c2cccc(OC)c2)ccc1O (stereo not given),inactive
11,CCCCN(C)CCC(=O)Nc1ccc(Cl)cc1,inactive
12,CCN(CC)S(=O)(=O)c1ccc(N2CC(C(=O)NCc3cccnc3)CC2=O)cc1 (stereo not given),inactive
13,CCOC(=O)C1(Cc2ccccc2C)CCCN(S(C)(=O)=O)C1 (stereo not given),inactive
14,O=C(Nc1nc(-c2ccncc2)cs1)C1COc2ccccc2O1 (stereo not given),inactive
15,COc1ccc(CNC(=O)C(=O)NCC2OCCN2C(=O)c2ccc(OC)cc2)cc1 (stereo not given),inactive
16,COc1cc2ccccc2cc1C(=O)Nc1nc(C)c(C(C)=O)s1,inactive
17,COC(=O)Cc1ccc(OCC(=O)NC2CCCC2)cc1,inactive
18,CC(C(=O)c1ccc(-c2ccccc2)cc1)[n+]1cccc(Br)c1 (stereo not given),2.33 µM (active)
19,CC1(C)O[C@H]2CC(=O)OCC23[C@H]2CC[C@@]4(C)[C@H](c5ccoc5)OC(=O)[C@H]5O[C@]54[C@]2(C)C(=O)C[C@@H]13 (stereo not given in full),inactive
20,CCOC(=O)c1c(C)[nH]c(C(=O)OCC(=O)N2CCCC2=O)c1C,inactive
21,O=C(CCCC(=O)N(CC(=O)NC1CCCC1)Cc1ccccc1Cl)Nc1ccccn1,inactive
22,Cc1cc(=O)oc2c(C)c(OCC(=O)NCCc3ccc(S(N)(=O)=O)cc3)ccc12,inactive

row,Compound,Potency
1,CCN(Cc1ccccc1)C(=O)CCS(=O)(=O)c1ccc2c(c1)oc(=O)n2C,inactive
2,COc1cccc(C(=O)NCCSc2ccc(Br)cc2)c1,inactive
3,O=C(NNC(=O)c1cccc(S(=O)(=O)Nc2ccc(Cl)cc2)c1)c1ccc(=O)[nH]c1,inactive
4,COc1ccc(S(=O)(=O)N2CCCC(C(=O)NCCCn3ccnc3)C2)cc1OC (stereo not given),inactive
5,CC(/C=C/C1(O)C(C)CC(=O)CC1(C)C)OC1OC(CO)C(O)C(O)C1O (stereo not given),inactive
6,CCN(CC)c1ccc(NC(=O)c2ccc(=O)[nH]c2)cc1S(=O)(=O)Nc1ccc(OC)cc1,9.28 µM (active)
7,COc1ccc2nc(N3CCCC(O)C3)c(C#N)cc2c1 (stereo not given),inactive
8,Cc1ccc(S(=O)(=O)N2CC(C)N(S(C)(=O)=O)C2)cc1 (stereo not given),inactive
9,CC(=O)Nc1ccc(NC(=O)CSc2nnc(C3CC3)n2-c2ccccc2)cc1,inactive
10,COc1ccc2cc1Oc1ccc(cc1)C[C@H]1c3cc(c(OC)cc3CCN1C)Oc1c(O)c(OC)cc3c1[C@H](C2)N(C)CC3,1.85 µM (active)
11,CN(Cc1c(F)cccc1Cl)S(=O)(=O)c1cccs1,inactive
12,COC(=O)C1[C@H]2SC(C)(C)C(C(=O)OC)N2C(=O)N1Cc1nc2ccccc2s1 (stereo not given in full),inactive
13,COc1ccc(C(=O)N(C)CC(O)c2ccccc2)cc1OC1CCN(C(C)=O)CC1 (stereo not given),inactive
14,CSc1ccccc1OCc1cc(C(=O)N2C[C@H]3CC[C@H]2C3)no1,inactive
15,O=C(Nc1nc2c(F)cc(F)cc2s1)C1COc2ccccc2O1 (stereo not given),inactive
16,CCCn1nc(C(=O)N2CCCc3ccccc32)c2ccccc2c1=O,inactive
17,CCN(C(=O)CSc1ncnc2sccc12)c1c(N)n(Cc2ccccc2)c(=O)[nH]c1=O,inactive
18,COc1ccc(OC)c(-c2csc(NC(=O)COC(=O)C3CC3)n2)c1,inactive
19,O=C(CN1C(=O)COc2ccccc21)NCCN1CCc2ccccc2C1,inactive
20,O=S(=O)(c1cccc(-c2cn3ccccc3n2)c1)N1CCCC1,inactive
21,CCOC(=O)Cc1cc(=O)[nH]c(/N=C(\N)Nc2ccc(OC)cc2)n1,inactive
